Most compounds without a hit are left out; they make up all but 1.5% or so of the library.
CRFR2-BP antag: blocks CRF-induced signaling of the CRF-BP/CRF-R2 complex; 0.59% of 350,000 active; HEK293 CRF-R2/CRF-BP, CRF-induced calcium fluorescence; inhibition, % at 11.8 µM; AID 588475;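 active = inhibition of the ligand-induced calcium signal above about 50% at the single tested concentration, limit read from the data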
V-ATPase pHluor: alters yeast V-ATPase proton transport; S. cerevisiae, pHLuorin cytosolic pH fluorescence; response, % at 10 µM; 0.37% of 350,000 active; in the data active = response mostly above about 7.3%, no sharp cut-off; inactive = mostly below about 5.4%; also: actives read high
NTR1 agonist: activates human neurotensin receptor 1; AID 493036; 0.17% of 330,000 active; P30989; NTR1-U2OS beta-arrestin-GFP spot imaging, agonist mode; activation, % at 20 µM;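 active = activation at or above 40% of the spot to cytoplasm intensity ratio, with at least 20 cells analyzed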;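 also: 0% = DMSO without peptide and 100% = 100 nM NTR1 peptide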
Target sequence (P30989 whole entry, looked up): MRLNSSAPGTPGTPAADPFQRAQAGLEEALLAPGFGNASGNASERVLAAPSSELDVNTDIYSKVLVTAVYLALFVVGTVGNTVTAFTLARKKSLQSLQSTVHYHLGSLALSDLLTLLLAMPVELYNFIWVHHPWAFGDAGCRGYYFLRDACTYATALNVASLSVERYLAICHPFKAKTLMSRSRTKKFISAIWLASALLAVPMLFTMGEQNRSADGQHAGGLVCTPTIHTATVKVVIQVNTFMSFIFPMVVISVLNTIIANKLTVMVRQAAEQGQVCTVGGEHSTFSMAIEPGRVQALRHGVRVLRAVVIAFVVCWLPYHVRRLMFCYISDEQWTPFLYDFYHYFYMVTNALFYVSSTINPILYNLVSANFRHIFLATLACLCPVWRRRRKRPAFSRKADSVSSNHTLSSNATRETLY
CRFBP-R2 agonist: agonists of human CRF-binding protein/CRF-R2 receptor complex | 0.46% of 350,000 active | activation, % at 13.2 µM | HEK293 CRF-R2/CRF-BP, calcium dye fluorescence (FLIPR); percent of saturating CRF peptide response;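 active = activation of at least 50%, plus an integration ratio under a set limit after plate pattern correction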;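 also: plate controls were neutral control wells without compound for no effect and CRF at EC100 for full effect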
NTR1 ag confirm: NTR1 (human) agonism, confirmed | shares compounds with NTR1 agonist | NTR1-U2OS beta-arrestin-GFP translocation imaging | activation, % at 20 µM | 38% of 480 active;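 active = mean activation at 20 µM of at least 40%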;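 also: 0% = DMSO without peptide and 100% = 100 nM NTR1 peptide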
VATPase regulator: modulates yeast V-ATPase proton transport. shares compounds with V-ATPase pHluor. S. cerevisiae pHLuorin cytosolic pH. response, % at 10 µM. 2% of 980 active; in the data active = response above about 24%;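 also: plate controls were vehicle wells for no effect and positive control wells for full effect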
Numbers without * were called inactive; / = no result shown.

SMILES	CRFR2-BP antag	V-ATPase pHluor	NTR1 agonist	CRFBP-R2 agonist	NTR1 ag confirm	others
O=C1CC(N2CCC(n3c(=O)[nH]c4ccccc43)CC2)C(=O)N1c1ccc(F)cc1 (centres undefined)	-4	0	0	1	/
CNc1cc(Cl)c2nonc2c1[N+](=O)[O-]	75*	10	/	1	/
COC(=O)C1=C(c2ccc(OC(F)(F)F)cc2)C[C@@H]2CC[C@H]1N2C(=O)NCCOc1ccccc1Cl	6	-2	6	3	/
Nc1ccc(Cl)cc1C(=O)c1ccccc1	13	1	100*	-3	-5
NC(N)=N/N=C/c1ccc(N(c2ccccc2)c2ccccc2)cc1	-46	2	64*	-1	20
O=C1NC(=O)C(=Cc2ccc(Sc3ccccc3)o2)C(=O)N1	-19	0	49*	1	90*
CCCCn1c(O)c(/C=C/C=Nc2ccccc2)c(=O)[nH]c1=O	-134	-3	-1	113*	/
C/C(=C\c1ccc(N(C)C)cc1)[N+](=O)[O-]	1	0	53*	6	73*
Oc1c(Br)cc(-c2ccccc2)cc1Br	72*	4	/	-2	/
COc1ccc(Oc2cc(NC(=O)c3nn(C)cc3[N+](=O)[O-])cc([N+](=O)[O-])c2)cc1	19	-4	61*	1	67*
Cc1ccccc1[N+](=O)[O-]	51*	1	-1	13	/
Cc1ccc([C@@H]2C[C@H]3[C@@H](CN2S(=O)(=O)c2ccc(Cl)cc2)C(=O)C[C@@H](c2ccccc2F)N3S(=O)(=O)c2ccc(C)cc2)cc1	-7	-2	/	0	/
Cc1cc(C)cc(N2C(=O)NC(=O)/C(=C/c3cccn3-c3ccc(Cl)cc3)C2=O)c1	-84	-2	44*	-1	61*
O=C1NC(=O)C(=Cc2cn(CCOc3ccc4c(c3)OCO4)c3ccccc23)C(=O)N1	-57	-6	54*	59*	63*
O=c1[nH]c2ccccc2n1C1CCN(CCCC(c2ccc(F)cc2)c2ccc(F)cc2)CC1	-15	-4	43*	1	14
O=C(c1cn(Cc2ccccc2F)c2ncccc12)C(F)(F)F	8	-1	0	0	/
C/C(CC(c1ccccc1)c1c(O)c2ccccc2oc1=O)=N\Nc1ccc([N+](=O)[O-])cc1[N+](=O)[O-] (centres undefined)	4	-2	4	-2	/
CCCCC(=O)N/N=C/c1c(O)n(CCc2ccccc2)c(=O)[nH]c1=O	22	1	2	1	/
CC1=CC(=O)OC2CC3OC4C[C@@H](C)C5OC6CC7O[C@]8(C)C/C=C\C9OC%10CC%11OC(CC(C)C%12OCCO%12)CC(O)[C@]%11(C)OC%10CC9OC8C[C@]7(C)O[C@]6(C)CCC5OC4C[C@]3(C)OC12 (some centres undefined)	-32	2	1	75*	/
CCOC(=O)c1cnc(SCc2ccc(Cl)c(Cl)c2)nc1N1CC1	-1	-2	/	2	/
CCOC(=O)c1cccc(C2=C(CNC(=O)c3nccs3)[C@H]3CC[C@@H](C2)N3Cc2ccccc2)c1	-2	-1	/	2	/
Cn1c(O)c(C=Nc2ccccc2)c(=O)n(C)c1=O	-3	-2	-1	0	/
CN1C(=O)C(=Cc2ccc(Sc3ccccc3)o2)C(=O)N(C)C1=O	-112	3	2	16	/
CN(C)C1C(=O)C(C(N)=O)=C(O)C2(O)C(=O)C3=C(O)c4c(O)cccc4C(C)(O)C3C(O)C12 (centres undefined)	-27	-4	0	1	/
CN1/C(=C\C=C2C(=O)NC(=O)NC2=O)C(C)(C)c2ccccc21	-383	-5	0	378*	/
SMILES	CRFR2-BP antag	V-ATPase pHluor	NTR1 agonist	CRFBP-R2 agonist	NTR1 ag confirm	others
O=C1NC(=O)N(Cc2ccc(F)cc2)C(=O)/C1=C/c1cccs1	-92	-1	53*	3	45*
Cn1c(O)c(/C=C/C=Nc2ccccc2)c(=O)n(C)c1=O	-63	0	-1	85*	/
CCN(CC)c1ccc(C=C2C(=O)NC(=S)NC2=O)cc1	-32	6	71*	1	95*
Cc1ccc(C(=O)N[C@@H](C)CN2C3=NC[C@H](Cc4ccccc4)N3C[C@H]2Cc2ccc(O)cc2)cc1Br	-15	/	52*	-1	38
Cc1cc([N+](=O)[O-])c(Cl)cc1NC(=O)C(C)C	12	12	3	-3	/
CN1/C(=C\C=Nc2ccccc2)C(C)(C)c2ccccc21	-16	-2	-1	3	/
Cc1ccc(C(=O)N[C@@H](C)CN2C3=NC[C@@H](Cc4ccccc4)N3C[C@H]2Cc2ccc(O)cc2)cc1Br	-14	/	16	-1	/
COc1ccc(NC(=O)c2cn(CCC#N)nc2-c2cccc([N+](=O)[O-])c2)cc1	-9	-3	1	-1	/
OC1(c2ccccc2F)CC2CCC(C1)N2CCN1CCOCC1 (centres undefined)	4	-4	3	-1	/
Cc1cccc(N2C(=O)NC(=O)/C(=C/c3ccc([N+](=O)[O-])o3)C2=O)c1	-8	/	/	12	/
CN(C)c1ccc(C(=O)c2ccc(N(C)C)cc2)cc1	34	4	4	2	/
COC(=O)c1ccc(NC(=O)CSc2nc3ccc(N4C(=O)C5C6C=CC(C6)C5C4=O)cc3s2)cc1 (centres undefined)	-78	-3	63*	25	56*
O=c1oc2ccccc2c(O)c1C(c1ccc([N+](=O)[O-])cc1)c1c(O)c2ccccc2oc1=O	82*	12*	/	21	/	VATPase regulator=1
C[C@]12CC[C@H](O)CC1=CCC1C2CC[C@@]2(C)C1C[C@@H]1CC(=O)O[C@@H]12 (some centres undefined)	6	5	1	0	/
C[C@H]1CC[C@H]2NCCN[C@H]2C1	0	0	1	-1	/
Cc1cccc(N2C(=O)NC(=O)/C(=C\c3cccn3-c3ccc(Cl)cc3)C2=O)c1	-31	2	48*	9	82*
C1=CC(Cc2cncs2)c2ccccc21 (centres undefined)	-2	3	2	0	/
CC(C)(C)n1cccc1/C=C1\C(=O)NC(=O)N(c2ccccc2)C1=O	-40	2	7	-1	/
Cc1ccc(C2C(S(C)(=O)=O)=C(O)C(=O)N2c2ccccc2)cc1 (centres undefined) (tested in a mixture with another compound)	-32	7.7*	-1	1	/	VATPase regulator=-1
CNP(=O)(Oc1ccccc1)OC12CC3CC(CC(C3)C1)C2 (centres undefined)	78*	-2	-1	2	/
CN1C(=O)C(c2ccc([N+](=O)[O-])cc2[N+](=O)[O-])C(=O)N(C)C1=O	18	6	1	-1	/
CC1CCC(C(C)C)C(OC(=O)Cn2c(COc3ccccc3)[n+](C)c3ccccc32)C1 (centres undefined)	-21	-3	59*	3	68*
